Pf growth 96h: P. falciparum growth inhibition at 96 hours | P. falciparum luciferase reporter growth, 96 h | Potency, µM (top dose mostly 28.7 µM), for inactives: top-dose activity change, negative = inhibition, most hits filed as inhibitors | 320,000 compounds, 6.9% hits | AID 504834; active means well fitted inhibition curve with a large enough effect; inconclusive means small, poorly fitted or top-dose-only effect, or another doubt; inactive means no such curve, though single readings can be large or run the other way; further: on the % scale 0 is the no-effect control and ±100 the full control effect
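Cell-based qHTS: luciferase-tagged P. falciparum in erythrocytes (2% hematocrit, 0.05% parasitemia final) incubated with compounds for 96 hours, 37 C, 5% CO2; luciferase detection reagent then added and luminescence measured.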
Pf growth 48h: inhibits P. falciparum growth in the first generation, 48 h. P. falciparum luciferase growth in erythrocytes, 48 h. Potency, µM (series often up to 28.7 µM), without a hit: top-dose activity change, negative = inhibition, actives largely listed as inhibitors. 310,000 compounds, 5.9% hits. AID 504832; active means well fitted inhibition curve with a large enough effect; inconclusive means small, poorly fitted or top-dose-only effect, or another doubt; inactive means no such curve, though single readings can be large or run the other way; further: on the % scale 0 is the no-effect control and ±100 the full control effect
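First compound was added to culture medium, then infected red cells at 0.1% parasitemia and 2% hematocrit (final). After incubation at 37 C under 5% CO2, luciferase detection reagent was dispensed and light output recorded.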
SARS PLP yeast: SARS-CoV PLP inhibition in yeast; AID 485353; Potency, µM (highest dose often 32.9 µM), without a hit: top-dose activity, positive = growth rescue, usual class: activators; S. cerevisiae expressing SARS-CoV PLpro, growth rescue; 330,000 compounds, 0.19% hits; further: 0% is about no effect; nearly all actives have a fitted effect of over 55% in size
NS1 inh: blocks influenza NS1 protein function | Potency, µM (doses to about 46.1 µM), without a hit: at the top dose activity, positive = more growth | 270,000 compounds, 0.4% hits | AID 2326; further: actives are rising curves; nearly all actives have a fitted effect of over 50% in size
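A cell-based growth assay was used: compounds that relieve NS1-induced slow growth of budding yeast raise OD600. Assay medium was yeast nitrogen base with ammonium sulphate and -URA supplement, pH 6.0, with 2% galactose.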
Numbers without * were called inactive; i = inactive; u = inconclusive; x = no result given; [ ] = remark or other dose. In the library only some 10% were active in any assay of this set; here they are far more common. Unless noted, the call rests on the fitted dose curve. Potency means the concentration at half of the fitted maximal effect.

SMILES	Pf growth 96h	Pf growth 48h	SARS PLP yeast	NS1 inh
COC(=O)CCC(=O)OC1(C)C(=O)C=C2C=C(C3CC3)N(CCCCO)C=C2C1=O (stereo not drawn)	7.4µM*	u	-1%	1%
CCOC(=O)C1CCN(C(=O)c2cccc(NS(=O)(=O)c3ccc(F)c(F)c3)c2)CC1	u	u	1%	x
COc1ccc(-c2cc(C(=O)N3CCOCC3)c3ccccc3n2)cc1OC	20%	u	-2%	x
C=CCn1c(SCc2ccccc2Cl)nnc1-c1sc2nc(C)cc(C)c2c1N	u	12µM*	0%	4%
O=C(Nc1nc(-c2ccccn2)cs1)c1cc(S(=O)(=O)N2CCOCC2)ccc1F	10µM*	10µM*	7%	x
NC(=O)N(N)c1nc(N2CCCC2)nc(N2CCCC2)n1	-17%	11%	5%	x
c1ccc2nc(-c3ccc(N4CCOCC4)cc3)ccc2c1	105%	69%	-6%	8%
CC(=O)Nc1ccc(S(=O)(=O)N2CCN(Cc3cccc([N+](=O)[O-])c3)CC2)cc1	1.7µM*	-5%	-1%	-10%
CC(C)c1ccc(/C=N/n2nnnc2Nc2ccccc2)cc1	x	7%	4%	-5%
O=C(NCc1ccccc1)C1CCC(CNc2c(N3CCCCC3)c(=O)c2=O)CC1 (stereo not drawn)	12µM*	2%	-9%	-12%
Cc1ccc(C)c(N(CC(=O)NC2CCCC2)S(=O)(=O)c2ccccc2)c1	13µM*	-17%	u	-10%
CC1=NN(c2nc3ccccc3[nH]2)C(=O)C1Cc1ccccc1 (stereo not drawn)	4.1µM*	2.6µM*	-6%	-59%
CC(Cc1cccs1)NC(=O)CCCn1nnnc1CN1CCOCC1 (stereo not drawn)	u	14%	-4%	-8%
CCn1cc(C(=O)NCC(OC)OC)c(=O)c2cc(S(=O)(=O)N3CCOCC3)ccc21	u	5%	-1%	15%
CCOC(=O)c1cc(-c2ccco2)nc2c1c(C)nn2CCC#N	u	8.3µM*	-3%	0%
CCCCNc1c(N)n(CC(C)C)c(=O)[nH]c1=O	5%	15µM*	-2%	x
C/C(=N/OC(=O)c1ccc(Cl)cc1Cl)c1oc(C)nc1C	47%	31%	-1%	-11%
COc1ccc(/C=N/NC(=O)c2ccoc2C)cc1OC	14%	70%	10%	-1%
O=C1CN(C(=O)COC(=O)c2ccccc2Br)c2ccccc2N1	9%	-24%	0%	x
CC1CCCCC1NC(=O)c1cccc(S(=O)(=O)N2CCN(Cc3ccccc3)CC2)c1 (stereo not drawn)	15µM*	17µM*	2%	x
O=C(NCCc1ccccc1)C1CCCN1C(=O)Nc1ccc(Cl)cc1 (stereo not drawn)	u	-1%	-3%	12%
CSCCCNC(=S)N(C)CC(=O)Nc1ccc(C)cc1	30%[5.75 µM]	5%	2%	x
COC(=O)[C@@]1(Cc2ccc(F)cc2)[C@@H]2[C@@H](CC(=O)[C@H]2CC(=O)C(=O)N(C)C)CN1C(=O)c1ccccc1	9.3µM*	-23%	-6%	-28%
Cc1ccc(Cl)c(NC(=O)CCl)c1Cl	12µM*	u	2%	x
Cc1cc(C(C)(C)C)cc(C)c1C[n+]1ccc2ccccc2c1	1.3µM*	1.2µM*	0%	-4%
SMILES	Pf growth 96h	Pf growth 48h	SARS PLP yeast	NS1 inh
O=C(Nc1cccc(Cl)c1)NC1CCS(=O)(=O)C1 (stereo not drawn)	42%	5%	1%	8%
Cc1cc(C)c2nc(NC(=O)[C@@H](NC(=O)c3cccc(S(=O)(=O)N4CCOCC4)c3)C(C)C)sc2c1	6.6µM*	9.3µM*	1%	6%
COc1ccc(-c2nc(C)ncc2-c2ccc(Cl)cc2)c(O)c1	3.7µM*	4.7µM*	3%	-5%
OC(COc1ccccc1)Cn1c2ccccc2c2ccccc21 (stereo not drawn)	196%	u	-70%	-6%
COc1cc(F)cc(-c2ccc3c(c2)c(C#Cc2ccsc2)c(-c2cc(OC)cc(OC)c2)n3C)c1	x	x	-4%	x
COc1cc(/C=C/C(=O)Nc2ccc3nc4n(c(=O)c3c2)CCCC4)cc(OC)c1OC	-18%	u	-3%	x
COc1ccc(CSCC(=O)Nc2ccc(S(=O)(=O)N3CCCCCC3)cc2)cc1	u	u	-20%	5%
O=C(NCCN1CCOCC1)c1ccc2c(c1)N(Cc1c(F)cccc1Cl)C(=O)c1ccccc1S2	9.3µM*	13µM*	-1%	x
CC1(C)CC(N2CCOCC2)=CC(=[N+]2CCOCC2)C1	8.3µM*	13µM*	-1%	x
Cc1nn(Cc2ccccc2)c(Cl)c1/C=C1\NC(=S)NC1=O	10%[1.15 µM]	20%	-1%	-4%
Cc1nc(N2CCN(c3ccccn3)CC2)c2c(C)c(C(=O)N3CCN(c4ccc(F)cc4)CC3)sc2n1	1%	4.7µM*	-3%	-31%
CC(=O)c1cccc(NS(=O)(=O)c2c(C)n[nH]c2C)c1	0%	15%	x	2%
O=C(N/N=C/c1c(O)ccc2ccccc12)c1[nH]ncc1Br	12µM*	12µM*	u	11%
CCOC(=O)c1oc2c(CN3CCN(C)CC3)c(O)ccc2c(=O)c1-c1ccccc1OC	9.3µM*	-3%	3%	-7%
C(=N\Nc1nc2ccccc2[nH]1)/c1c[nH]c2ccccc12	26%	0.66µM*	17%	11%
CCCN(CC(=O)Nc1ccc(F)c(F)c1F)C(=O)c1ccc(N2CCCC2=O)cc1	u	-24%	-11%	x
CC(Sc1n[nH]c(N)n1)C(=O)C12CC3CC(CC(C3)C1)C2 (stereo not drawn)	0%	x	-2%	-5%
OCCC1CN(Cc2cccc3c2OCO3)CCN1Cc1ccccc1 (stereo not drawn)	u	7%	0%	2%
COc1ccccc1CN1CC(C(=O)N(C)CCc2nc3ccc(F)cc3[nH]2)CCC1=O (stereo not drawn)	10µM*	-12%	4%	-7%
Clc1cccc(Cl)c1C(Nc1nncs1)Nc1nncs1	x	x	x	-10%
CCOC(=O)N1CCN(C(=O)/C(=C/c2ccc(N(C)C)cc2)NC(=O)c2ccccc2)CC1	u	u	-1%	x
CN(CCOc1ccc(C=C2C(=O)NC(=O)NC2=O)cc1)c1ccccn1	66%	-18%	-1%	x
COc1ccc(Cl)cc1NC(=O)CSc1nnc(C2CC2)n1C	1%	-1%	1%	15%
COc1ccc(CNC(=O)c2c(C)oc3c2C(=O)c2ccccc2C3=O)cc1	3.3µM*	u	-27%	-16%
COc1ccc(Cl)cc1S(=O)(=O)NCCCn1ccnc1	i	33%	1%	18%
CCCOc1ccccc1OCC(=O)Nc1ccc(S(=O)(=O)N2CCCCC2)cc1	10µM*	u	1%	x
CCOc1ccc2c(c1)-c1c(ssc1=S)C(C)(C)N2C(=O)c1ccco1	1.3µM*	2.3µM*	1%	30%
O=C(CCNS(=O)(=O)c1ccccc1)N1CCC(Cc2ccccc2)CC1	u	-2%	u	-31%
COc1ccc2[nH]c(C)c(CCN(Cc3cccs3)C(=S)Nc3ccc(F)cc3)c2c1	2.3µM*	1.7µM*	-10%	u
